# Experimental data as given in the supplement of paper PMC8728848.
# This excerpt belongs to a sample that is enriched for the strongest signals.
# Experiments:
# Experiment in all cases: glycan array binding signal (z-score within array); higher = stronger binding
# Details in all cases: glycan notation: IUPAC condensed, linker removed
# [1] = target: GlcNAc(a1-4)Gal(b1-3)GlcNAc
# Outline: (§1)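 Glycan array data came from 3228 arrays in the Consortium for Functional Glycomics database, and only arrays with an available protein sequence were kept. Glycan names were put into IUPAC-condensed notation, and columns mapping to the same glycan were averaged. The binding signal is a within-array Z-score, averaged across arrays of one protein sequence run at different concentrations or buffers and across linkers. A negative Z-score can be read as non-binding.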
# [2] = target: GlcNAc(b1-2)[GlcNAc(b1-4)]Man(a1-3)[GlcNAc(b1-2)Man(a1-6)]Man(b1-4)GlcNAc(b1-4)GlcNAc
# Outline: as §1
# [3] = target: GlcNAc(b1-3)Gal(b1-3)GalNAc
# Outline: as §1
# [4] = target: GlcNAc(b1-3)Gal(b1-4)GlcNAc(b1-3)Gal(b1-4)GlcNAc(b1-2)Man(a1-3)[GlcNAc(b1-3)Gal(b1-4)GlcNAc(b1-3)Gal(b1-4)GlcNAc(b1-2)Man(a1-6)]Man(b1-4)GlcNAc(b1-4)[Fuc(a1-6)]GlcNAc
# Outline: as §1
# [5] = target: GlcNAc(b1-3)Gal(b1-4)GlcNAc(b1-6)[Gal(b1-3)]GalNAc
# Outline: as §1
# [6] = target: GlcNAc(b1-3)Gal(b1-4)GlcNAc(b1-6)[GlcNAc(b1-3)]Gal(b1-4)GlcNAc
# Outline: as §1
# [7] = target: GlcNAc(b1-4)Gal(b1-4)GlcNAc
# Outline: as §1
# [8] = target: GlcNAc(b1-4)GlcNAc(b1-4)GlcNAc(b1-4)GlcNAc(b1-4)GlcNAc
# Outline: as §1
# [9] = target: GlcNAc(b1-6)GalNAc
# Outline: as §1
# [10] = target: Kdn(a2-3)Gal(b1-4)GlcNAc
# Outline: as §1
# [11] = target: Man(a1-2)Man(a1-2)Man(a1-3)Man
# Outline: as §1
# [12] = target: Man(a1-2)Man(a1-3)[Man(a1-2)Man(a1-6)]Man(a1-6)[Man(a1-2)Man(a1-2)Man(a1-3)]Man(b1-4)GlcNAc(b1-4)GlcNAc
# Outline: as §1
# [13] = target: Man(a1-2)Man(a1-6)[Man(a1-3)]Man(a1-6)[Man(a1-2)Man(a1-2)Man(a1-3)]Man(b1-4)GlcNAc(b1-4)GlcNAc
# Outline: as §1
# [14] = target: Neu5Ac(a2-3)Gal(b1-3)GalNAc(b1-3)Gal(a1-4)Gal(b1-4)Glc
# Outline: as §1
# [15] = target: Neu5Ac(a2-3)Gal(b1-3)GlcNAc(b1-6)GalNAc
# Outline: as §1
# [16] = target: Neu5Ac(a2-3)Gal(b1-3)GlcNAc6S
# Outline: as §1
# [17] = target: Neu5Ac(a2-3)Gal(b1-4)GlcNAc(b1-3)Gal
# Outline: as §1
# [18] = target: Neu5Ac(a2-3)Gal(b1-4)[Fuc(a1-3)]GlcNAc(b1-2)Man
# Outline: as §1
# [19] = target: Neu5Ac(a2-3)Gal(b1-4)[Fuc(a1-3)]GlcNAc(b1-6)[Neu5Ac(a2-3)Gal(b1-3)]GalNAc
# Outline: as §1
# [20] = target: Neu5Ac(a2-3)GalNAc
# Outline: as §1
# [21] = target: Neu5Ac(a2-6)Gal
# Outline: as §1
# [22] = target: Neu5Ac(a2-6)Gal(b1-4)GlcNAc(b1-2)[Neu5Ac(a2-6)Gal(b1-4)GlcNAc(b1-6)]Man(a1-6)[Neu5Ac(a2-6)Gal(b1-4)GlcNAc(b1-2)Man(a1-3)][GlcNAc(b1-4)]Man(b1-4)GlcNAc(b1-4)GlcNAc
# Outline: as §1
# [23] = target: Neu5Ac(a2-6)Gal(b1-4)GlcNAc(b1-3)Gal(b1-4)GlcNAc(b1-2)Man(a1-3)[Neu5Ac(a2-6)Gal(b1-4)GlcNAc(b1-3)Gal(b1-4)GlcNAc(b1-2)Man(a1-6)]GalNAc
# Outline: as §1
# [24] = target: Neu5Ac(a2-8)Neu5Ac(a2-3)Gal(b1-3)GalNAc(b1-4)[Neu5Ac(a2-3)]Gal(b1-4)Glc
# Outline: as §1
# [25] = target: Neu5Ac(a2-8)Neu5Ac(a2-3)Gal(b1-3)GalNAc(b1-4)[Neu5Ac(a2-8)Neu5Ac(a2-3)]Gal(b1-4)Glc
# Outline: as §1
# [26] = target: Neu5Gc(a2-6)Gal(b1-4)GlcNAc
# Outline: as §1
# [27] = target: Neu5Gc(a2-8)Neu5Gc(a2-3)Gal(b1-4)GlcNAc
# Outline: as §1
# [28] = target: Neu5Gc(a2-8)Neu5Gc(a2-3)Gal(b1-4)GlcNAc(b1-3)Gal(b1-4)GlcNAc
# Outline: as §1
# [29] = target: Neu5Gc(a2-8)Neu5Gc(a2-6)Gal(b1-4)GlcNAc
# Outline: as §1
binder,measurement,setting,value
"CBP21 (Serratia marcescens), O83009 (protein) MNKTSRTLLSLGLLSAAMFGVSQQANAHGYVESPASRAYQCKLQLNTQCGSVQYEPQSVEGLKGFPQAGPADGHIASADKSTFFELDQQTPTRWNKLNLKTGPNSFTWKLTARHSTTSWRYFITKPNWDASQPLTRASFDLTPFCQFNDGGAIPAAQVTHQCNIPADRSGSHVILAVWDIADTANAFYQAIDVNLSK",glycan array binding signal (z-score),[1],0.503
same,glycan array binding signal (z-score),[2],-0.435
same,glycan array binding signal (z-score),[3],0.04
same,glycan array binding signal (z-score),[4],3.08
same,glycan array binding signal (z-score),[5],-0.256
same,glycan array binding signal (z-score),[6],-1.31
same,glycan array binding signal (z-score),[7],0.145
same,glycan array binding signal (z-score),[8],0.729
same,glycan array binding signal (z-score),[9],-0.697
same,glycan array binding signal (z-score),[10],-0.42
same,glycan array binding signal (z-score),[11],-0.437
same,glycan array binding signal (z-score),[12],2.53
same,glycan array binding signal (z-score),[13],0.074
same,glycan array binding signal (z-score),[14],1.24
same,glycan array binding signal (z-score),[15],0.458
same,glycan array binding signal (z-score),[16],-0.561
same,glycan array binding signal (z-score),[17],-0.019
same,glycan array binding signal (z-score),[18],-1.42
same,glycan array binding signal (z-score),[19],-0.314
same,glycan array binding signal (z-score),[20],-0.582
same,glycan array binding signal (z-score),[21],0.109
same,glycan array binding signal (z-score),[22],0.063
same,glycan array binding signal (z-score),[23],2.96
same,glycan array binding signal (z-score),[24],4
same,glycan array binding signal (z-score),[25],0.155
same,glycan array binding signal (z-score),[26],0.755
same,glycan array binding signal (z-score),[27],-0.788
same,glycan array binding signal (z-score),[28],0.62
same,glycan array binding signal (z-score),[29],0.37
